Active and inactive are the calls of the source.
Tests used:
[1] = test system: Human papillomavirus type 1a protein E7 (residues 44-93); assay: HPV1a E7 fragment binders on microarrays, primary screen, biochemical, small-molecule microarray, residues 44-93, 635 nm fluorescence (AID 1108); details: small-molecule microarray binding, fluorescence 635 nm; higher = more signal;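 note: E7 fragment applied at 1 µg/mL in TBST for 1 h at 4 C; score combines spot fluorescence with its signal to noise ratio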
[2] = modulators of HCV replicon luciferase signal, primary screen, HCV replication inhibitor project, Huh7 cells, luciferase reporter (AID 1109); details: 48 h, higher = more signal;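 note: huh7 hepatoma cells harbouring a luciferase neomycin HCV replicon reporter; luciferase luminescence as measure of HCV replicon replication; test concentration not given here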
[3] = molecular target: Left-right determination factor 2 (Homo sapiens) (UniProt O00292); assay: LEFTY2 binders on small-molecule microarrays, primary screen, biochemical, small-molecule microarray, 635 nm fluorescence scan (AID 1110); details: LEFTY2 binding, higher = more signal
[4] = molecular target: Calmodulin-1 (Homo sapiens) (UniProt P0DP23); assay: CALM1 binders on microarrays, EGTA buffer, profiling panel, biochemical, small-molecule microarray, Cy5-labelled CALM1 (AID 1111); details: Cy5-CALM1 binding fluorescence, higher = more signal;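 note: labelled calmodulin applied in Tris saline Tween buffer holding calcium plus EGTA and DTT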
[5] = molecular target: Calmodulin-1 (Homo sapiens) (UniProt P0DP23); assay: calcium-bound CALM1 binders on microarrays, profiling panel, artefact control for SMM control-protein annotation, biochemical, small-molecule microarray, Cy5-labelled CALM1, plus calcium (AID 1112); details: Cy5-CALM1 binding fluorescence, higher = more signal;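 note: score merges spot fluorescence with signal to noise from triplicate slides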
[6] = small-molecule microarray binders of probe aWnt5a, primary screen, biochemical, biotinylated probe, 635/667 nm fluorescence (AID 1113); details: higher = more signal;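 note: score merges 667 nm fluorescence intensity with signal-to-noise per printed feature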
[7] = small-molecule microarray binders of probe aShh, primary screen, biochemical, biotinylated probe, 635/667 nm fluorescence (AID 1114); details: higher = more signal;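 note: probe is biotin-labelled aShh protein from a stem cell growth factor screen; measures binding of labelled protein to compounds printed on the slide; score merges feature fluorescence at 667 nm with signal-to-noise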
[8] = small-molecule microarray binders of probe aNog, primary screen, biochemical, biotinylated probe, 635/667 nm fluorescence (AID 1115); details: higher = more signal;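 note: probe is biotinylated aNog protein used at 0.15 µg/mL for 1 h at 4 C; z-score combines 667 nm fluorescence of each spot with its signal to noise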
[9] = molecular target: Torsin-1A-interacting protein 1 (Homo sapiens) (UniProt Q5JTV8); assay: LAP1 binders from COS7 cell lysate, primary screen, small-molecule microarray, 635/667 nm fluorescence (AID 1116); details: COS7-hLAP1 lysate binding, 635 nm fluorescence, higher = more signal
[10] = molecular target: Alpha-bungarotoxin (Bungarus multicinctus) (UniProt P60615); assay: alpha-bungarotoxin binders on microarray, profiling panel, artefact control for SMM control protein annotation, biochemical, small-molecule microarray, Alexa647 label, 635/667 nm fluorescence (AID 1117); details: alpha-BTX-A647 binding fluorescence, higher = more signal
Albumin (Bos taurus) = Albumin (Bos taurus) (UniProt P02769); assay: bovine serum albumin binders on microarray, profiling panel, artefact control for SMM control protein annotation, biochemical, small-molecule microarray, Alexa647 label, 635/667 nm fluorescence (AID 1118); details: BSA-A647 binding, fluorescence 635 nm, higher = more signal;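 note: score merges 667 nm emission intensity and signal-to-noise per printed compound spot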
[11] = small-molecule microarray binders of probe aXIP, primary screen, biochemical, NeuroSMM set, 635/667 nm fluorescence (AID 1119); details: higher = more signal, called active from +8 up or from −8 down;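 note: probe is the protein aXip251-270 applied at 1 µg/mL to compound-printed slides; binding of probe to printed compounds measured as 667 nm fluorescence plus signal to noise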
[12] = small-molecule binders of probe aNOTCH3, primary screen, biochemical, small-molecule microarray, 635/667 nm fluorescence (AID 1120); details: higher = more signal;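 note: probe is a biotin-tagged antibody raised against NOTCH3 rather than NOTCH3 protein; score merges spot fluorescence near 667 nm with spot signal to noise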
[13] = small-molecule binders of probe aNOTCH2, primary screen, biochemical, small-molecule microarray, 635/667 nm fluorescence (AID 1121); details: higher = more signal;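 note: score merges feature fluorescence read at 667 nm with its signal to noise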
[14] = molecular target: Carbonic anhydrase 2 (Homo sapiens) (UniProt P00918); assay: CAII small-molecule binders, profiling panel, biochemical, small-molecule microarray, Alexa647-labelled CAII (AID 1122); details: CAII-A647 binding fluorescence, higher = more signal
[15] = COS7 lysate on small-molecule microarray, probe aHis, 635 nm (AID 1123); details: COS7 cell lysate, fluorescence, higher = more signal;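 note: z-score combines 667nm fluorescence intensity with signal-to-noise per printed compound spot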
[16] = compound binding in COS7 lysate, probe aLAP1, primary screen, cell lysate, small-molecule microarray (AID 1124); details: probe aLAP1, fluorescence, higher = more signal;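 note: lysate comes from COS7 cells expressing LAP1 and is applied at 0.3 µg/mL; score merges spot fluorescence near 667 nm with signal-to-noise over triplicate slides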
Sam68 (KHDRBS1) = assay: Sam68 small-molecule binders, primary screen, biochemical, small-molecule microarray, 635 nm fluorescence (AID 1125); details: small-molecule microarray binding, higher = more signal;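 note: score merges 667 nm channel intensity with signal to noise over triplicate slides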
[17] = test system: Chordin-like protein 2 (CHRDL2); assay: CHRDL2 small-molecule binders, primary screen, biochemical, small-molecule microarray, 635 nm fluorescence (AID 1126); details: small-molecule microarray binding, fluorescence 635 nm; higher = more signal;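 note: printed compound slides probed with Chrdl2 protein at 4 µg/mL for 1 h at 4 C; score merges 667 nm emission intensity with signal to noise over three replicate slides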
[18] = molecular target: Concanavalin-A (Canavalia ensiformis) (UniProt P02866); assay: ConA small-molecule binders, primary screen, artefact control for SMM control protein annotation, biochemical, small-molecule microarray, Alexa647 label, 635 nm (AID 1127); details: ConA-A647 binding fluorescence, higher = more signal;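 note: z combines 667 nm emission intensity with signal-to-noise across three replicate slides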
Sequence of Concanavalin-A (Canavalia ensiformis) (P02866 whole entry, looked up): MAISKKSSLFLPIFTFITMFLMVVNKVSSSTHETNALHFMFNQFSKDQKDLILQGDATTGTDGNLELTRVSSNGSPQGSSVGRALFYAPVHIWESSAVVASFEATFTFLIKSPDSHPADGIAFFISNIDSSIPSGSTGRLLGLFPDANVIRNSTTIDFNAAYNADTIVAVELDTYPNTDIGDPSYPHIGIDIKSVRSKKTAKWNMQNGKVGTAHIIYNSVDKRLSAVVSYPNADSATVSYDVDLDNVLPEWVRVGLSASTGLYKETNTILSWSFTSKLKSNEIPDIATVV

Sequence of Left-right determination factor 2 (Homo sapiens) (O00292 whole entry, looked up): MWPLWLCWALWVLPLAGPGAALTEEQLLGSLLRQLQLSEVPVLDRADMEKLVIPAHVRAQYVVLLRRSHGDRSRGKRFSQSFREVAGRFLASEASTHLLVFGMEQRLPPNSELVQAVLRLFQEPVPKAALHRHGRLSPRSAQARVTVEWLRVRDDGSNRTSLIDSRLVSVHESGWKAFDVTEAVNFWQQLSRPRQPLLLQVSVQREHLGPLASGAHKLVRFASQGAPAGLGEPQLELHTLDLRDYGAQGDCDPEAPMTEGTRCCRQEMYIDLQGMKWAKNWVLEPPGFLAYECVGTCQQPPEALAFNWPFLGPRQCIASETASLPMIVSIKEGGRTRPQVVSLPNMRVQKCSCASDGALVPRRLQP
Sequence of Torsin-1A-interacting protein 1 (Homo sapiens) (Q5JTV8 whole entry, looked up): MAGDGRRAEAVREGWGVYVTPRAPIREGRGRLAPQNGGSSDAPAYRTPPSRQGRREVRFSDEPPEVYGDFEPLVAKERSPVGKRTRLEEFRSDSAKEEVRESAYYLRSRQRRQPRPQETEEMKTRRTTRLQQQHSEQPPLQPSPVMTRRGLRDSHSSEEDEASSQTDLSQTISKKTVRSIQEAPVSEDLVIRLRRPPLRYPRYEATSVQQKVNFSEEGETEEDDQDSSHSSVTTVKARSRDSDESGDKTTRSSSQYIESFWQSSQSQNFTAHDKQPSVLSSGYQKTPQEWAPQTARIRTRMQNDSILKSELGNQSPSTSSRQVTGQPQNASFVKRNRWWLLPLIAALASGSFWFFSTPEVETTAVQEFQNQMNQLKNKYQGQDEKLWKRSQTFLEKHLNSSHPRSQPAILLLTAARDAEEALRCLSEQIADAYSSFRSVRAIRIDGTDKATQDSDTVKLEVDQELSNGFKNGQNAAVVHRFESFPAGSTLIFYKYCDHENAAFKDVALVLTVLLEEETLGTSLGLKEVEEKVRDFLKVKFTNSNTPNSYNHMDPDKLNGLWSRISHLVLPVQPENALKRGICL
Sequence of Albumin (Bos taurus) (P02769 whole entry, looked up): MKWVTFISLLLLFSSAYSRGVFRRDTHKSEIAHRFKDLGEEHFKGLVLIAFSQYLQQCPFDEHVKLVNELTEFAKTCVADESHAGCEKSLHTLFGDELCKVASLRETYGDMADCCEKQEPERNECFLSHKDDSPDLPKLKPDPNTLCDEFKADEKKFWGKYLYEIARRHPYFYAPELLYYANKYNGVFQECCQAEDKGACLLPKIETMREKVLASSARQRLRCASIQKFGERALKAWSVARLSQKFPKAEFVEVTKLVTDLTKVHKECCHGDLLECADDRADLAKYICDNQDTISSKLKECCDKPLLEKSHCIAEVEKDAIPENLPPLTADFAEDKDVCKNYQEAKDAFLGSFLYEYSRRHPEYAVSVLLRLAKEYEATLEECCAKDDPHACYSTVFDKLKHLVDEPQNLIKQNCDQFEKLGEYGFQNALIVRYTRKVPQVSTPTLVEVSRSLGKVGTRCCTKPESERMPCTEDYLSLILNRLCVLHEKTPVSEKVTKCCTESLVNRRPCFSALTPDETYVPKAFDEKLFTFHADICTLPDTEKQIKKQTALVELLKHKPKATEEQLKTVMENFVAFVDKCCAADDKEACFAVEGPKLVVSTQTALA
Sequence of Alpha-bungarotoxin (Bungarus multicinctus) (P60615 whole entry, looked up): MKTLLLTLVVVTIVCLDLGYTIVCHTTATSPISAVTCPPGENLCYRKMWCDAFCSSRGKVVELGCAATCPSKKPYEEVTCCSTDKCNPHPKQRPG

| SMILES | composite z-score [1] | z-score [2] | composite z-score [3] | composite z-score [4] | composite z-score [5] | composite z-score [6] | composite z-score [7] | composite z-score [8] | composite z-score [9] | composite z-score [10] | composite z-score (Albumin (Bos taurus)) | composite Z-score [11] | composite z-score [12] | composite z-score [13] | composite z-score [14] | composite z-score [15] | composite z-score [16] | composite z-score (Sam68 (KHDRBS1)) | composite z-score [17] | composite z-score [18] |
| --- | --- | --- | --- | --- | --- | --- | --- | --- | --- | --- | --- | --- | --- | --- | --- | --- | --- | --- | --- | --- |
| COCCOC(=O)N1C(=O)[C@@]2(c3cc(C#CC4(O)CCCCCC4)ccc31)[C@H](c1ccc(OCCO)cc1)N1[C@H](c3ccccc3)[C@H](c3ccccc3)OC(=O)[C@H]1[C@@H]2C(=O)N1CCCCCCC1 | 1.41 | -1.94 | 0.725 | 2.18 | 1.45 | 0.716 | 1.01 | 2.62 | 2.51 | 1.89 | 0.571 | 1.12 (inactive) | 1.14 | 0.0899 | 0.357 | 2.47 | 1.02 | 1.31 | 0.744 | 1.15 |
| CN1C(=O)[C@]2(CCS(=O)(=O)c3ccccc3)N=C(c3ccc(OCCCO)cc3)O[C@@H]2c2ccccc21 | 1.5 | -2.63 | -0.249 | 1.11 | -0.545 | -0.0704 | -0.0119 | -0.122 | 0.0996 | 0.836 | 0.568 | 0.222 (inactive) | 0.0026 | -0.121 | 0.531 | 2.81 | 0.354 | 1.2 | 0.502 | 0.838 |
| CC#CCO[Si](C#CCCCCCC)(C(C)C)C(C)C | -0.321 | 0.158 | -3.37 | -0.626 | 1.01 | -0.275 | -0.304 | -0.417 | -0.438 | 0.0016 | -0.611 | -0.244 (inactive) | -0.597 | -0.192 | -0.553 | -0.0607 | -0.529 | 0.204 | -2.33 | -2.41 |
| CC1(C)OC[C@@]23C=C(Br)[C@@H](C[C@H]12)[C@@]1(CO1)C3=O | 0.223 | -1.33 | 0.841 | 0.0619 | -0.866 | 0.0937 | -0.0769 | -0.132 | 0.0611 | 0.179 | -0.172 | 0.0315 (inactive) | 0.0824 | -0.189 | -0.0169 | -0.0842 | -0.0515 | 0.107 | 0.467 | 0.262 |
| N[C@@H](Cc1ccccc1)Cn1cc(C2(O)CCCCC2)nn1 | 0.488 | 0.118 | 0.0904 | 0.816 | -0.431 | -0.0236 | 0.23 | -0.0827 | 0.228 | 0.967 | -0.052 | -0.116 (inactive) | -0.014 | -0.14 | -0.29 | 0.451 | 0.0682 | 0.525 | 0.0155 | 0.88 |
| COC(=O)[C@H](Cc1ccc(O)cc1)N1CC2=CCCC=C[C@@H]2[C@H]1[C@H](O)Cc1ccccc1 | -0.615 | -0.798 | 0.45 | -0.197 | -0.757 | -0.157 | -0.138 | -0.292 | 0.0548 | 0.0212 | 0.293 | -0.223 (inactive) | -0.0319 | -0.0772 | 0.669 | 0.16 | -0.0126 | -0.163 | 0.706 | 0.295 |
| COCC(=C=CC[C@@H](O)c1ccc(OCCO)cc1)C[C@@H](O)COCc1ccccc1 | 1.39 | -1.08 | 1 | 0.0268 | 0.473 | 0.0559 | 0.0611 | 0.629 | 0.319 | 0.0353 | 0.769 | -0.727 (inactive) | 0.0528 | -0.0796 | 0.805 | 2.3 | 0.686 | 1.28 | 0.0466 | 0.547 |
| C=CCC(OC(C)=O)[C@@H]1[C@@H](N(Cc2ccc(-c3cccc(C(F)(F)F)c3)o2)C(=O)Cc2ccc(F)cc2)c2cc(OCCCO)ccc2N1C(=O)c1ccc2ccccc2c1 (stereo not given in full) | -1.18 | -0.735 | -0.72 | -0.681 | -0.214 | -0.0548 | -0.221 | -0.624 | 0.0175 | -0.318 | -0.229 | -0.0127 (inactive) | -0.0813 | -0.117 | -0.351 | 0.0261 | -0.211 | -0.749 | -0.0715 | -1.35 |
| NC(=O)[C@@]1(CCS(=O)(=O)c2ccccc2)COC(c2ccc(OCCCO)cc2)=N1 | -0.244 | -0.806 | -0.323 | 1.12 | 0.549 | -0.0495 | 0.138 | -0.359 | 0.512 | 0.768 | 0.336 | -0.823 (inactive) | 0.119 | 0.327 | 0.445 | 0.043 | -0.84 | -0.0922 | -0.536 | 0.411 |
| CC(C)C(=C=CC[C@@H](O)c1ccccc1OCCO)C[C@@H](O)c1cc(Cl)cc(Cl)c1O | 1.48 | -3.27 | 0.744 | 0.341 | -0.538 | -0.0735 | -0.153 | 0.432 | -0.197 | 1.54 | 0.77 | -0.235 (inactive) | 0.156 | -0.147 | 0.68 | 1.76 | 0.632 | 1.26 | 0.784 | 0.612 |
| C=CCC(OC(C)=O)[C@@H]1[C@@H](N(Cc2ccc(-c3ccccc3)cc2)C(=O)c2ccc(-c3ccccc3)cc2)c2cc(OCCCO)ccc2N1C(=O)c1ccc2ccccc2n1 (stereo not given in full) | 0.0942 | -0.0356 | 0.108 | 0.19 | 0.531 | -0.184 | -0.214 | -0.335 | 0.276 | -0.282 | -0.211 | -0.314 (inactive) | 0.195 | -0.12 | -0.0785 | -0.137 | 0.504 | 0.504 | 0.169 | -0.309 |
